These results are taken from PubChem BioAssay.

Where “and” joins values, the source holds several entries; their conditions need not be identical. Identical values can stand only once. Calls of active or inactive are those of the source.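 Rule for the calls: active = mean z-score across replicates of 1.96 or higher in either the MELAS or the Rieske mutant cell line; inactive = the rest.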

A short description of the test: survival rescue of mitochondrial mutant cells in low glucose, primary screen, MELAS cybrids, Rieske KO mouse fibroblasts, CellTiter-Glo (AID 1508586).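 Note: test concentration not given here; z relative to plate mean and SD of compound and empty wells.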 The following applies: MELAS cybrid survival, CellTiter-Glo 48 h, active compounds read high.
As for `CC(CNC(=O)c1cccnc1)NC(=O)c1cccnc1` (centres undefined), the z-score is -0.163 (inactive).
Take `CCOC(=O)C(CCc1ccccc1)NC1CSC(c2cccs2)CN(CC(=O)O)C1=O` (centres undefined): the z-score is -0.343 (inactive).
As for `CNc1nc(Nc2cnn(C3CCN(C4COC4)CC3F)c2Cl)ncc1C(F)(F)F` (centres undefined), the z-score was -0.354 (inactive).
As for `C=C1CCC(O)CC1=CC=C1CCC[C@]2(C)C(C(C)C=CC(C)C(C)C)CC[C@@H]12` (some centres undefined), the z-score was -0.149 (inactive).
As for `O=C(C=Cc1cccc(S(=O)(=O)Nc2ccccc2)c1)NO`, the z-score is 0.973 (inactive).
Regarding `CCN1C(=CC(C)=O)Sc2ccc(OC)cc21`, the z-score was 0.342 (inactive).
Regarding `CC1C[C@@H]2[C@@H](C(O)C[C@@]3(C)[C@H]2CC[C@@]3(O)C(=O)CO)[C@@]2(C)C=CC(=O)C=C12` (some centres undefined), the z-score is -0.489 (inactive).
For `Cc1onc(-c2ccccc2Cl)c1C(=O)NC1C(=O)N2C(C(=O)O)C(C)(C)S[C@@H]12` (some centres undefined), the z-score was -0.365 (inactive).
Turning to `CC(CCC(=O)O)C1CC[C@H]2[C@@H]3CC[C@@H]4CC(O)CC[C@]4(C)[C@H]3CC[C@]12C` (some centres undefined), the z-score is -0.0806 (inactive).
`CC(=O)O[C@@]1(C(C)=O)CC[C@H]2[C@@H]3CCC4=CC(=O)CCC4=C3C(c3ccc(N(C)C)cc3)C[C@@]21C` (some centres undefined): the z-score was -0.373 (inactive).
For the compound `CC1(C)S[C@@H]2C(NC(=O)Cc3ccccc3)C(=O)N2C1C(=O)O` (some centres undefined), the z-score is 0.0178 (inactive).
As to `O=C1c2ccc(Nc3ccc(F)cc3F)cc2CCc2ccc(OCC(O)CO)cc21` (centres undefined), the z-score is -0.55 (inactive).
For the compound `COc1cc2ncnc(Sc3nnc(C)s3)c2cc1OC`, the z-score was 2.8 (active).
The figure for `CC(C)(F)CC(NC(c1ccc(-c2ccc(S(C)(=O)=O)cc2)cc1)C(F)(F)F)C(=O)NC1(C#N)CC1` (centres undefined) is -0.379 (inactive).
As for `CC(NC(=O)C(C#N)=Cc1cccc(Br)n1)c1ccccc1` (centres undefined), the z-score was 0.502 (inactive).
On to `COc1cccc2c1C(=O)c1c(O)c3c(c(O)c1C2=O)C[C@@](O)(C(C)=O)CC3O[C@H]1CC(N)C(O)C(C)O1` (some centres undefined), for which the z-score was 2.59 (active).
For `COc1cc(C=CC(=O)N2CCN(CC(=O)N3CCCC3)CC2)cc(OC)c1OC` the value was -0.177 (inactive); for `CC(C)(O)CCC(O)[C@](C)(O)C1CC[C@@]2(O)C3=CC(=O)[C@@H]4CC(O)C(O)C[C@]4(C)[C@@H]3CC[C@]12C` (some centres undefined), -0.354 (inactive); for `O=C(O)c1cc(I)ccc1NC(=O)C(Cc1ccccc1)NCc1ccccc1` (centres undefined), -0.035 (inactive).
Consider `COC(c1ccccc1)(c1ccccc1)C(Oc1nc(C)cc(C)n1)C(=O)O` (centres undefined), for which the z-score was -0.106 (inactive) and 0.539 (inactive).
In the case of `CC1(C)O[C@H]2CC(=O)OC[C@]23[C@H]2CC[C@@]4(C)C(c5ccoc5)OC(=O)C5O[C@]54[C@@]2(C)C(=O)C[C@@H]13` (some centres undefined), the z-score is -0.275 (inactive).
In the case of `C=CC[N+]1(C2C[C@H]3[C@@H]4CC[C@H]5CC(O)C(N6CCOCC6)C[C@]5(C)[C@@H]4CC[C@]3(C)C2OC(C)=O)CCCC1` (some centres undefined), the z-score is -0.403 (inactive).
Turning to `CC1C(NC(=O)C(=NOC(C)(C)C(=O)O)c2csc(N)n2)C(=O)N1S(=O)(=O)O` (centres undefined), the z-score was -0.398 (inactive).
Turning to `Cc1c(O)cccc1C(=O)NC(CSc1ccccc1)C(O)CN1C[C@H]2CCCC[C@H]2CC1C(=O)NC(C)(C)C` (some centres undefined), the z-score was -0.177 (inactive).
Turning to `CC1(C)C=C(CN2CC(=Cc3ccc(F)cc3)C(=O)C(=Cc3ccc(F)cc3)C2)C(C)(C)N1O`, the z-score was -0.493 (inactive).
Take `CC1CNc2c(cccc2S(=O)(=O)N[C@@H](CCCN=C(N)N)C(=O)N2CCC(C)CC2C(=O)O)C1` (some centres undefined): the z-score was -0.261 (inactive).
Regarding `CN(C)C(=O)Nc1cccc(-c2ccc(N(C)C)cc2)c1`, the z-score is -0.267 (inactive).
With `CCC1C(=O)N(C)c2cnc(Nc3ccc(C(=O)NC4CCN(C)CC4)cc3OC)nc2N1C1CCCC1` (centres undefined), the z-score was 1.18 (inactive).
As to `CCC(C)C(=O)OC1CC(O)C=C2C=CC(C)C(CCC(O)CC(O)CC(=O)O)[C@H]21` (some centres undefined), the z-score is 0.0242 (inactive).
Take `O=[N+]([O-])c1cn2c(n1)OCC(OCc1ccc(OC(F)(F)F)cc1)C2` (centres undefined): the z-score is -0.338 (inactive).
Take `CC1OC(O)C(O)C(O)C1O` (centres undefined): the z-score was -0.0523 (inactive).
With `CC1CC(=O)NN=C1c1ccc(NN=C(C#N)C#N)cc1` (centres undefined), the z-score was -0.305 (inactive).
For the compound `O=c1ncccn1C1OC(CO)C(O)C1O` (centres undefined), the z-score is -0.447 (inactive).
In the case of `Cc1nc(Nc2n[nH]c3c2CN(C(=O)NC(CN(C)C)c2ccccc2)C3(C)C)c2sccc2n1` (centres undefined), the z-score is 0.106 (inactive).
`C=C1C(=O)OC2C=C(C)CCC=C(C)CCC12` (centres undefined): the z-score is -0.398 (inactive).
Turning to `CCOC(=O)c1ccc(N2NC(=O)C(=Cc3ccc([N+](=O)[O-])o3)C2=O)cc1`, the z-score was -0.255 (inactive).
With `CC(C=CC1=C(C)CCCC1(C)C)=CC=CC(C)=CC(=O)O`, the z-score is -0.296 (inactive) and 0.176 (inactive).
On to `COc1ccc(CCc2nc3cc(-c4c(C)noc4C)ccc3n2CC(C)N2CCOCC2)cc1Cl` (centres undefined), for which the z-score is -0.0999 (inactive).
The figure for `O=C(CCCS)NC1CCN(C(=O)COc2ccc(Cl)cc2Cl)CC1` is -0.37 (inactive).
